This assay has as its system T1, Receptor-type tyrosine-protein kinase FLT3 (Homo sapiens), P36888 [D835Y].
T1 sequence (whole entry): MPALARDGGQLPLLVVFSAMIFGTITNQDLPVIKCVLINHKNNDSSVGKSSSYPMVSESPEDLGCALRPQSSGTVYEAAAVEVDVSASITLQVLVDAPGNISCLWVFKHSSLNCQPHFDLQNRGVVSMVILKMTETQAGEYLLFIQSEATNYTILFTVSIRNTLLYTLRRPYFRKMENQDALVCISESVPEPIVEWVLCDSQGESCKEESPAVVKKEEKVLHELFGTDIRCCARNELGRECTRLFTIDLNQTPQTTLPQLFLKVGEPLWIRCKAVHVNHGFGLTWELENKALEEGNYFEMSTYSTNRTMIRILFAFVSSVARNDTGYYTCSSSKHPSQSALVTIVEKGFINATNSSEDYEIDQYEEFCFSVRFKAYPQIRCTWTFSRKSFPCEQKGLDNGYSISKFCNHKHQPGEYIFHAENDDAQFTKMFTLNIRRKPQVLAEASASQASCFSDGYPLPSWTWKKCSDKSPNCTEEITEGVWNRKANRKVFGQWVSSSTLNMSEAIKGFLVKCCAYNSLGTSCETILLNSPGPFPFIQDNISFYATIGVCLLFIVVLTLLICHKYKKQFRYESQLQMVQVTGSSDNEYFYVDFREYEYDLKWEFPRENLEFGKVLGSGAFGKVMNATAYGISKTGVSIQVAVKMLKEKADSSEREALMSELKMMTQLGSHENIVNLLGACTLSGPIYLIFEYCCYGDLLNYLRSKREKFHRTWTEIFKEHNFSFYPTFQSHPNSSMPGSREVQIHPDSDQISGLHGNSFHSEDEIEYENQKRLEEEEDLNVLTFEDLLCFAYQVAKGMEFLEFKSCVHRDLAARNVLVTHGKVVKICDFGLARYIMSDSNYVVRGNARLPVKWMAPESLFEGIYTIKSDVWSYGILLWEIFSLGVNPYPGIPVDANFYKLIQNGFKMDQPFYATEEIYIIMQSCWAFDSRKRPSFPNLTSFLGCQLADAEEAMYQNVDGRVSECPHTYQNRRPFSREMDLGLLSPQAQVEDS
The conditions noted are these: at 0.1 µM.
Regarding `CS(=O)(=O)CCN(CC#N)Cc1ccc(-c2ccc3ncnc(Nc4ccc(OCc5cccc(F)c5)c(Cl)c4)c3c2)o1`, the inhibition is -4.23%.
For `CC(=O)Nc1cccc(C#Cc2cncnc2Nc2ccc(OCc3cccc(F)c3)c(Cl)c2)n1` the value was 1.25%; for `COc1ccccc1Nc1ncc(-c2ccccc2)o1`, 5.09%.
For `NS(=O)(=O)c1cccc(-c2ccc3c(NC(=O)C4CC4)n[nH]c3c2)c1` the value was -3.17%; for `Cc1nnc(-c2ccc(C)c(-c3ccc(C(=O)Nc4cccc(C#N)c4)cc3)c2)o1`, 0.86%; for `COc1ccc(-c2nn3ncccc3c2-c2ccnc(Nc3ccc(Cl)c(C(F)(F)F)c3)n2)cc1`, -1.91%.
In the case of `O=C1NC(=O)C(c2ccc(Cl)cc2)=C1Nc1ccc(Cl)c(C(=O)O)c1`, the inhibition was -7.38%.
In the case of `COC(=O)Nc1nc2cc(Oc3cccc(NC(=O)Nc4cc(C(F)(F)F)ccc4F)c3)ccc2[nH]1` it was 1.62%.
Regarding `O=C1NC(=O)C(c2cccc(Cl)c2)=C1Nc1ccc(O)c(Cl)c1`, the inhibition was -6.93%.
In the case of `CCCN1CCC=C(c2ccc(Nc3nc(Nc4ccccc4C(N)=O)c4cc[nH]c4n3)c(C)c2)C1` it was 3.17%; in that of `Nc1nc(-c2ccc3c(c2)C(=Cc2cc(Br)c(O)c(Br)c2)C(=O)N3)cs1`, -2.57%.
In the case of `O=C1NC(=O)C(c2ccccc2Cl)=C1Nc1cccc(O)c1` it was 3.17%.
Turning to `CCc1cccc(NC(=O)Nc2ccc(Oc3ccc4nc(NC(=O)OC)[nH]c4c3)cc2)c1`, the inhibition was 1.59%.
In the case of `CC1=C(C(=O)Nc2ccc3[nH]ncc3c2)C(c2ccc3ccccc3c2)CC(=O)N1` (stereo not given) it was 0.1%; in that of `CS(=O)(=O)Nc1ccc(N/C=C2\C(=O)Nc3ccccc32)cc1`, 18.7%.
